# In PubChem BioAssay (NCI):
# The panel holds about 83,000 compounds, 20% with a hit somewhere; the sample as a whole holds those more often.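 Each cell line was grown in a 96-well plate and treated with one concentration of compound for 48 hours. Values below 10 were considered active.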 A number with no mark means an inactive call. Calls of active or inactive are those of the source.
# Experiments:
# Assay in all cases: NCI-60 one-dose screen, 48 h (100 = growth as untreated, 0 = no growth, -100 = all killed)
# Settings in all cases: 10 µM unless noted
# DU-145 prostate = system: DU-145 prostate
# K-562 leukemia = system: K-562 leukemia
# MALME-3M melanoma = system: MALME-3M melanoma
# MDA-MB-231 breast = system: MDA-MB-231 breast
# RXF 393 renal = system: RXF 393 renal
# SF-268 CNS = system: SF-268 CNS
# SF-295 CNS = system: SF-295 CNS
# SF-539 CNS = system: SF-539 CNS
# UACC-257 melanoma = system: UACC-257 melanoma
# M14 melanoma = system: M14 melanoma
# HCT-15 colon = system: HCT-15 colon
# HT29 colon = system: HT29 colon
# SNB-75 CNS = system: SNB-75 CNS
# SNB-19 CNS = system: SNB-19 CNS
# U251 CNS = system: U251 CNS
# PC-3 prostate = system: PC-3 prostate
# SK-MEL-5 melanoma = system: SK-MEL-5 melanoma
# UACC-62 melanoma = system: UACC-62 melanoma
# LOX IMVI melanoma = system: LOX IMVI melanoma
# SK-MEL-28 melanoma = system: SK-MEL-28 melanoma
SMILES,growth (DU-145 prostate),growth (K-562 leukemia),growth (MALME-3M melanoma),growth (MDA-MB-231 breast),growth (RXF 393 renal),growth (SF-268 CNS),growth (SF-295 CNS),growth (SF-539 CNS),growth (UACC-257 melanoma),growth (M14 melanoma),growth (HCT-15 colon),growth (HT29 colon),growth (SNB-75 CNS),growth (SNB-19 CNS),growth (U251 CNS),growth (PC-3 prostate),growth (SK-MEL-5 melanoma),growth (UACC-62 melanoma),growth (LOX IMVI melanoma),growth (SK-MEL-28 melanoma)
O=C1CC(N2C(=O)/C(=C/C(Cl)=C\c3ccc([N+](=O)[O-])cc3)SC2=S)C(=O)N1c1ccc(O)cc1 (stereo not given),0.996% (active),6.6% (active),-39% (active),-10.3% (active),-70.5% (active),5.72% (active),-37.2% (active),-28.8% (active),-5.88% (active),-7.42% (active),-38.2% (active),-16.7% (active),14.9%,-9.69% (active),-39.5% (active),5.02% (active),-39.1% (active),-63.2% (active),-83.7% (active),-34% (active)
CC1=NOC(=O)/C1=C\c1ccc(O)cc1,111%,98.2%,100%,95.1%,115%,98.4%,99.6%,98.8%,101%,103%,104%,106%,77.9%,99%,101%,101%,101%,100%,96.8%,103%
O=C(c1ccccc1)c1c(/C=C/c2ccccc2)nc2ccccc2c1/C=C/c1ccc(Br)cc1,105%,97.3%,106%,100%,104%,91.6%,101%,106%,99.8%,96.8%,108%,102%,83.1%,88.9%,95.9%,90.2%,101%,82%,90.6%,108%
COC(=O)[C@]12CC[C@@H](C)[C@H](C)[C@@H]1C1=CC[C@@H]3[C@@]4(C)C(C=O)=C[C@@](C)(CO)[C@@H]4[C@H](O)C[C@@]3(C)[C@]1(C)CC2,-30% (active),6.68% (active),-70.7% (active),-47.6% (active),-82% (active),-0.0873% (active),-15.6% (active),-44% (active),-48.4% (active),-51.5% (active),-68.1% (active),-37.7% (active),3.2% (active),24.4%,-19% (active),-0.105% (active),-85.7% (active),-34.5% (active),-97.9% (active),-34.5% (active)
CC(C)(C)C(CCc1ccc(Cl)cc1)N1CCN(C2CCCCC2)CC1 (stereo not given),25.3%,9.18% (active),83.4%,12.3%,83.2%,43.8%,72.6%,81.2%,51.4%,31.9%,38.1%,12.6%,77.7%,70.6%,38.1%,27.7%,46.4%,46.8%,-20.3% (active),83.1%
COc1ccc2nc(NNC(=O)c3cnccn3)c3cccn3c2c1,1.09% (active),4.97% (active),-6.33% (active),5.83% (active),41.2%,9.31% (active),2.1% (active),-19.7% (active),-8.01% (active),-37.5% (active),-19.5% (active),10%,25.3%,6.9% (active),0.414% (active),16.5%,0.958% (active),-34.2% (active),-36.3% (active),11.7%
COc1cccc(Nc2nccc(Nc3ccc4[nH]ncc4c3)n2)c1,-59.1% (active),-9.77% (active),-48.7% (active),15%,18.4%,26.3%,16.2%,13.9%,11.2%,-74.2% (active),-26.6% (active),-58.3% (active),30.3%,24.1%,-93.7% (active),-81.2% (active),-83.6% (active),-56.7% (active),-66.9% (active),-42.6% (active)
